# Bioassay records (PubChem)
# JMJD2E inh: inhibitors of human JMJD2E histone demethylase | 1.6% of 230,000 active | JMJD2E catalytic domain, FDH-coupled NADH fluorescence (FDH is formaldehyde dehydrogenase) | Potency, µM (top dose mostly 57.1 µM), for inactives: top-dose activity change, negative = inhibition, most hits filed as inhibitors | B2RXH2 | AID 2147;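 further: potency means the concentration at half of the fitted maximal effect; 0% = wells with enzyme and -100% = buffer wells without enzyme; nearly all actives have a fitted effect of over 50% in size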
# NPSR antag: antagonists of human neuropeptide S receptor cAMP signaling; CHO-NPSR cells, cAMP TR-FRET, antagonist mode; Potency, µM (top dose mostly 38.3 µM), inactives show top-dose activity change, negative = inhibition, most hits filed as inhibitors; 1% of 220,000 active; AID 1461; active means well fitted curve in the direction sought with a large enough effect; inconclusive means small, poorly fitted or top-dose-only effect, or another doubt; inactive means no such curve, though single readings can be large; an effect the other way counts as inactive or inconclusive; further: potency means the concentration at half of the fitted maximal effect; nearly all actives have a fitted effect of over 50% in size
# Target sequence (Q6W5P4 whole entry, looked up): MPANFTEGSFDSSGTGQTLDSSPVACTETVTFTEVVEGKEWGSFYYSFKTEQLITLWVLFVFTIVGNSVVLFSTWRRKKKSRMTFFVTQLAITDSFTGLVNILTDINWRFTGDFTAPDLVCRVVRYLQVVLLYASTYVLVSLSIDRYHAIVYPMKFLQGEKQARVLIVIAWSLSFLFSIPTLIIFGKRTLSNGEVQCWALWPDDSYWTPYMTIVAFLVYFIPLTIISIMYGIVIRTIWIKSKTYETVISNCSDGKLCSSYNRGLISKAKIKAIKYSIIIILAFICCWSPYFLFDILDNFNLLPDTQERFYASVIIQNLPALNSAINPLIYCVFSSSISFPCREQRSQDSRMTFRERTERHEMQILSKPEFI
# RGS12 GoLoco inh: inhibitors of human Gai1-RGS12 GoLoco interaction (red fluorophore); P63096; Gai1:RGS12 GoLoco peptide FP, rhodamine, 10 min; Potency, µM (titrated, usually from 61.6 µM), for inactives: top-dose activity, negative = inhibition, most hits filed as inhibitors; 0.44% of 230,000 active; AID 880; active means well fitted inhibition curve with a large enough effect, not every such curve was filed as active; inactive means no such curve, though single readings can be large or run the other way; further: potency means the concentration at half of the fitted maximal effect; nearly all actives have a fitted effect of over 30% in size
# Target sequence (P63096 whole entry, looked up): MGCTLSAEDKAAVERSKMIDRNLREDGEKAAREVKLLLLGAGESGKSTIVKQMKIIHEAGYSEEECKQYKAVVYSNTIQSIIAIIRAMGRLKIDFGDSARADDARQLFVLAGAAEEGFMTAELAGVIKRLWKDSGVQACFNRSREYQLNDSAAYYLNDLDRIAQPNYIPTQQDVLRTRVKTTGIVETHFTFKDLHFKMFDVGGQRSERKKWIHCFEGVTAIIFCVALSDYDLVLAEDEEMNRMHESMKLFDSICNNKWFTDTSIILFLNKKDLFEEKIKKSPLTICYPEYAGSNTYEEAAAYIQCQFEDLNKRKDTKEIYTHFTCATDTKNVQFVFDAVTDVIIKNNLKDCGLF
# ALDH1A1 inh: ALDH1A1 (human) enzyme inhibition; 7.3% of 220,000 active; Purified ALDH1A1, NADH fluorescence, propionaldehyde substrate; P00352; Potency, µM (doses to about 75.3 µM), for the others: top-dose activity, negative = inhibition, usual class: inhibitors;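 further: potency means the concentration at half of the fitted maximal effect; plate controls were no enzyme wells and a reference inhibitor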
# Sfp PPTase inh: blocks B. subtilis Sfp PPTase activity. Biochemical Sfp PPTase activity, qHTS. Potency, µM, without a hit: largest response in the series, negative = inhibition, most hits filed as inhibitors. 3.5% of 310,000 active. Q9F4F7; active means well fitted curve in the direction sought with a large enough effect; inconclusive means small, poorly fitted or top-dose-only effect, or another doubt; inactive means no such curve, though single readings can be large; an effect the other way counts as inactive or inconclusive;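 further: the enzyme is Sfp with the accession as filed and its product quenches rhodamine fluorescence; potency means the concentration at half of the fitted maximal effect; 0% = enzyme reaction without inhibitor and -100% = no enzyme wells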
#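 Compounds were incubated with enzyme (final 15 nM) for 15 min at room temperature before substrate addition started the reaction. Fluorescence at 525 nm excitation, 598 nm emission was recorded immediately and after 30 minutes.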
# Coupling enz: coupling enzyme interference in Giardia aldolase counter-screen. coupling enzyme system counterscreen, AmpLite Red fluorescence. activity change, negative = inhibition, % at 58.2 µM, hits read low. 0.67% of 290,000 active; in the data active means activity change below about -30%
#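 Counterscreen lacking aldolase: glyceraldehyde-3-phosphate coupling-enzyme reagent preincubated 10 min at RT with compound (at 57.5 uM final), then substrate/coupling system with AmpLite Red added; fluorescence read at 525/598 nm after 20 min RT.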
# Numbers without * were called inactive; u = inconclusive; x = not tested or not shown; ! = repeats disagree; [ ] = remark or other dose. Rows were chosen to be rich in hits. Some 8.5% of all compounds tested hit in one or more screens of this group. Unless noted, the call rests on the fitted dose curve; in most records, active means well fitted inhibition curve with a large enough effect (not every such curve was filed as active); inconclusive means small, poorly fitted or top-dose-only effect, or another doubt; inactive means no such curve, though single readings can be large or run the other way. Unless noted, on the % scale 0 is the no-effect control and ±100 the full control effect.
SMILES,JMJD2E inh,NPSR antag,RGS12 GoLoco inh,ALDH1A1 inh,Sfp PPTase inh,Coupling enz
COc1ccc(C(O)Cn2cc([N+](=O)[O-])nc2C)cc1 (stereo unspecified),3.3%,-12.3%,-14.9%,x,0.0%,-0.7
CCOC(=O)c1c(N)sc(C)c1-c1ccccc1,x,x,-0.8%,u,35.5µM*,-10.1
COC/C=C/C1=CC2=CC(=O)C(C)(OC(=O)C3CCCC3)C(=O)C2=CO1 (stereo unspecified),2.2%,-13.5%,16.4%,-5.4%,79.4µM*,3.1
CCCN1C(=O)/C(=C/c2ccccc2OCc2ccc(C(=O)O)cc2)NC1=S,8.7%,-35.4%,8.5%,u,10.3%,11.2
COc1ccccc1NC(=O)CSc1nnc(CCC(=O)Nc2ccccc2F)n1C,-3.6%,6.9%,4.0%,x,-20.3%,-2.7
CCOC(=O)C1=C(C)N=c2s/c(=C/c3ccco3)c(=O)n2C1c1cccc(OC)c1 (stereo unspecified),-2.6%,u,220.6%,3.55µM*,39.8µM*,-1.9
Cc1cccc(N(C)c2ncnc3onc(-c4ccc(F)cc4)c23)c1C,x,x,x,x,0.1%,2.3
O=C(O)CCC(=O)N1CCN(c2cccc(Cl)c2)CC1,-2.6%,-0.6%[46.1 µM],-3.5%,28.2µM*,14.2%,0.9
Cc1nc2c(=O)[nH]c(=S)n(C)c2nc1C,2.6%,7.3%,-9.8%,7.08µM*,4.47µM*,-3.5
CCOc1ccc(Cc2c(C)[nH]c3ccc(C(=O)O)cc3c2=S)cc1,x,x,x,x,56.2µM*,-0.2
COC(=O)C1Sc2[nH]c(=O)sc2C(c2ccc(Cl)cc2)C1C(=O)OC (stereo unspecified),-3.6%,-5.9%[46.1 µM],9.0%,11.2µM*,-11.7%,9.8
O=S(=O)(c1cccc(-c2nnco2)c1)N1CCOCC1,1.7%,15.7%,5.6%,0.1%,6.4%,0.3
CC(C)c1ccc(NC(=O)C2CC(=O)N=C(N)S2)cc1 (stereo unspecified),0.3%,-2.8%[46.1 µM],-1.7%,17.8µM*,2.1%,2.8
Nc1ccc(NC(=O)c2cccc(C(=O)Nc3ccc(N)cc3Cl)c2)c(Cl)c1,x,x,x,x,11.5%,-0.1
CCCC(=O)N1c2ccccc2C(=C2SC(C(=O)OC)=C(C(=O)OC)S2)C(=S)C1(C)C,-10.9%,-55.1%,6.4%,-12.4%,-4.3%,4.8
O=C(O)c1ccc(Cl)c(Cl)c1,x,x,-80.7%,2.9%,x,x
Cc1ccc(C)c(CSc2nnc(-c3ccccn3)n2N)c1,5.0%,-3.0%[46.1 µM],5.6%,10µM*,11.6%,-1.9
CCCCCc1cc(=O)oc2c(C(CCN3CCCC3)c3ccc4c(c3)OCO4)c(OC)cc(OC)c12 (stereo unspecified),x,x,x,x,39.8µM*,2.4
O=c1oc2cc([N+](=O)[O-])ccc2nc1/C=C(\O)c1cccc(Br)c1,u,-5.6%,10.2%,x,5.2%,7.0
Cc1cc(C)c2sc(NC(=O)C3=COCCO3)nc2c1,x,x,x,x,6.0%,-16.7
N#Cc1cccc(CN2CCC(=O)N([C@H](CO)Cc3ccccc3)CC2)c1,x,x,x,x,1.5%,1.7
Cn1c(SCC(=O)N/N=C/C=C/c2ccco2)nc2ccccc21,u,15.3%,8.3%,14.1µM*,-9.4%,1.3
COc1cc2nc(SCc3ccc(C(F)(F)F)cc3)n(Cc3cccs3)c(=N)c2cc1OC,u,-17.0%[46.1 µM],8.8%,-9.8%,9.0%,-13.8
COc1ccc(NS(=O)(=O)c2ccc(C)c(NC(=O)c3ccc(C)c(S(=O)(=O)N4CCOCC4)c3)c2)cc1,-21.4%,-7.0%,2.9%,11.0%,8.9%,1.8
CCc1ccc(OCC(=O)N/N=C(\C)c2ccc3c(c2)OCCO3)cc1,2.9%,-19.7%,12.4%,-6.0%,56.2µM*,1.0
SMILES,JMJD2E inh,NPSR antag,RGS12 GoLoco inh,ALDH1A1 inh,Sfp PPTase inh,Coupling enz
CCCc1nc2sc3c(c2c(=O)n1NC(=O)CCC(=O)OC)CCCC3,-4.7%,-5.5%,-3.2%,x,5.0%,-0.7
CCc1ccc(NC2CC(=O)N(CCc3ccc(OC)c(OC)c3)C2=O)cc1 (stereo unspecified),u,1.6%,-3.1%,3.16µM*,1.5%,-1.2
CCN(CC)S(=O)(=O)N1CCC(C(=O)NCCC2=CCCCC2)CC1,-0.8%,5.7%,4.8%,2.51µM*,9.0%,-0.7
CCOC(=O)C1(CCOc2ccccc2)CCN(Cc2ccc3nonc3c2)CC1,-9.2%,u,72.1%,28.2µM*,2.4%,-9.3
C=CC1=C(C(=O)O)N2C(=O)C(NC(=O)Cc3ccccc3)C2SC1 (stereo unspecified),-11.9%,-1.4%[46.1 µM],3.5%,-16.5%,u,-41.5*
Cc1cc2nc(-c3ccco3)cc(C(F)(F)F)n2n1,-0.8%,6.6%[46.1 µM],12.7%,14.1µM*,-9.5%,-3.9
O=C(COc1ccc(Cl)cc1)N1CCN(c2ccc([N+](=O)[O-])c(N3CCOCC3)c2)CC1,-5.2%,-7.5%,4.3%,u,7.5%,1.9
CCOc1ccc(C(=O)CN2CCN(S(=O)(=O)c3ccc(F)cc3)CC2)cc1,-6.6%,-8.4%[46.1 µM],-4.0%,20µM*,-10.0%,-1.3
Cc1ccc(C(=O)CSc2ccccn2)cc1,u,-20.5%[46.1 µM],7.0%,u,50.1µM*,5.1
O=C1C(NS(=O)(=O)c2cccs2)=C(N2CCOCC2)C(=O)c2ccccc21,-28.3%,u,-1.5%,x,1.4%,-24.2
CCOc1ccc(-c2nc(C)c(C(C)=O)n2O)cc1,u,-13.4%[46.1 µM],-19.5%,u,17.8µM*,-6.0
CCOc1ccc2ncc(S(=O)(=O)c3ccc(C)cc3)c(N3CCC4(CC3)OCCO4)c2c1,u,-26.9%[46.1 µM],x,3.16µM*,-1.1%,-3.4
Cc1ccc(S(=O)(=O)Cc2ccc(C(=O)N3CCc4ccccc4C3)o2)cc1,-8.0%,-15.6%[46.1 µM],9.2%,1.3%,-2.0%,-1.7
CC(C)COc1nc2ccccc2c(=O)n1OCC(=O)O,2.2%,-17.6%[46.1 µM],1.1%,-1.9%,27.8%,1.7
Cc1cc2[nH]c(=O)c(=O)[nH]c2cc1S(=O)(=O)Nc1cccc(Cl)c1C,x,x,x,x,11.1%,-0.3
Cc1ccc(/C=N/N(Cc2ccccc2)c2ccccc2)o1,-10.6%,-39.5%,-1.1%,20µM*,u,-1.5
COc1ccc(CC(=O)Nc2ccc(OC)nc2)cc1,9.6%,9.7%,13.4%,13.0%,11.5%,-3.7
O=C(c1ccco1)N1CCN(c2nc3ccsc3c(=O)s2)CC1,-13.1%,-22.0%[46.1 µM],4.3%,12.6µM*,16.6%,-0.6
O=C(c1cccs1)N1CCN(Cc2ccccc2[N+](=O)[O-])CC1,u,11.2%,-2.0%,25.1µM*,-21.1%,0.6
COC(=O)C(N)Cc1ccc(Cl)cc1 (stereo unspecified),9.8%,u,4.0%,13.5%,x,x
CCc1nc(NC(C)C)c2oc3ccccc3c2n1,-22.8%,-6.1%[46.1 µM],7.7%,u,22.6%,-0.7
O=C(/C=C/c1ccco1)NCCc1ccccc1,-14.1%,4.4%,12.0%,22.4µM*,-21.3%,1.4
